# Screening results as filed in PubChem.
# An excerpt weighted towards active compounds, which were near 2.4% of everything screened.
# Abeta yeast res – A-beta toxicity reversal in yeast. yeast expressing A-beta42, growth rescue, OD600, 48 h; response scale: 0% DMSO, 100% iron-clioquinol control. Potency, µM (doses to about 46.1 µM), hits mostly activators. 410,000 compounds, 0.063% hits. AID 1347071; note: nearly all actives have a fitted effect of over 55% in size
#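 Yeast A-beta toxicity model in growth medium with pinned compounds, 48 h at 30 C; growth read as absorbance at 600 nm. Normalized to FeCl3/clioquinol equimolar mix (positive) and DMSO (negative).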
# TDP-43 yeast inh – rescues yeast growth from TDP-43 toxicity; TDP-43 expressing yeast growth rescue, BacTiter-Glo, 24 h; Potency, µM (doses to about 46.1 µM), inactives show at the top dose growth rescue (activation), usual class: activators; 410,000 compounds, 1.8% hits; AID 652104; note: % of control where 0% means no effect; nearly all actives have a fitted effect of over 50% in size
#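 Luminescence from BacTiter-Glo reports growth of TDP-43-expressing yeast after 24 hr at 30 deg C with compound. Cells were raffinose-pregrown to mid-log, then seeded in galactose medium at OD600=0.02.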
# aSyn rescue – inhibitors of alpha-synuclein toxicity in yeast; Yeast expressing alpha-synuclein, growth rescue, BacTiter-Glo, 24 h; Potency, µM (doses to about 46.1 µM), for inactives: top-dose growth rescue (activation), usual class: activators; 370,000 compounds, 0.14% hits; AID 652106; note: % of control where 0% means no effect; nearly all actives have a fitted effect of over 65% in size
#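 Readout is rescue of growth in alpha-synuclein-expressing yeast, so inhibitors of toxicity appear as activators. Growth after 24 hr at 30 deg C in galactose medium is quantified by luminescence.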
# Mito fusion yeast – inhibitors of mitochondrial division or activators of mitochondrial fusion. Potency, µM (titrated, usually from 46.1 µM), for the others: at the highest dose growth rescue (activation), hits mostly activators. AID 485298. S. cerevisiae fusion-defective mutant growth rescue, CellTiterGlo 48 h. 320,000 compounds, 0.23% hits; note: % of control where 0% means no effect; nearly all actives have a fitted effect of over 45% in size
#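 Read-out: ATP-based luminescence (CellTiterGlo, 10 min ambient) reporting growth of fusion-defective ts yeast after 48 hours at 37C on glycerol/ethanol YPEG medium in the presence of compound.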
# FUS yeast rescue – suppressors of FUS proteinopathy in yeast; 390,000 compounds, 0.24% hits; S. cerevisiae FUS-expressing, growth rescue, OD600, 24 h; Potency, µM (titrated, usually from 76.6 µM), hits mostly activators; AID 1347120;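 note: plate controls were DMSO vehicle for no effect and reference control for full effect; nearly all actives have a fitted effect of over 55% in size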
#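 S. cerevisiae expressing FUS from galactose induction served as the toxicity model. Growth after 24hr at 30C, read as absorbance at 600 nm, indicates suppression of toxicity; compounds dosed at several concentrations.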
# A-T KAP1 phos – potential ataxia-telangiectasia treatments restoring KAP-1 phosphorylation; F2112 A-T fibroblasts, KAP-1 phosphorylation AlphaLISA; neocarzinostatin DNA damage 30 min before lysis; Potency, µM (top dose mostly 57.5 µM), for inactives: top-dose activation, actives largely listed as activators; 320,000 compounds, 0.19% hits; AID 485349; note: % of control where 0% means no effect; nearly all actives have a fitted effect of over 45% in size
#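 hTERT-immortalized A-T patient fibroblasts (F2112), 500 cells/well in OPTI-MEM, 1% FBS, got compounds for 60 min, then NCS for 30 min at 37C. Lysates were then assayed for phospho-KAP-1 by AlphaLISA (anti-pKAP1 donor, anti-KAP1 acceptor beads), 6 hr at 25C.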
# The depositor's hits bear a star; i = inactive; ? = inconclusive; / = no result shown; ! = not active in a repeat; [ ] = dose if it differs, or a comment. Calls come from the whole dose curve; as a rule, active = well fitted curve in the direction sought with a large enough effect; inconclusive = small, poorly fitted or top-dose-only effect, or another doubt; inactive = no such curve, though single readings can be large; an effect the other way counts as inactive or inconclusive. Potency is the fitted concentration of half-maximal effect.
SMILES,Abeta yeast res,TDP-43 yeast inh,aSyn rescue,Mito fusion yeast,FUS yeast rescue,A-T KAP1 phos
O=[N+]([O-])c1ccc2[nH]c(O)c(N=NC(=S)Nc3cccnc3)c2c1,i,10µM*,-7.9%,2.4%,i,-12.7%
CC(C)Oc1ccc(C(=O)NC2(C(F)(F)F)NC(=O)N(CCCc3ccccc3)C2=O)cc1 (stereo not drawn),i,-8.7%,16.4%,20µM*,/,-0.1%
Cc1cc(C(=O)CSc2nc3ccccc3o2)c(C)n1C1CC1,i,22.4µM*,7.9%,25.4%,i,-6.1%
CCOc1ccc2nc(N3CCCC(C(=O)Nc4ccc(Br)c(C)c4)C3)sc2c1 (stereo not drawn),i,18.5%,/,/,i,/
Cc1cc(C)n2c(Nc3ccccc3C)c(-c3cccs3)nc2n1,i,1.2%,/,/,i,/
CCOC(=O)c1nc(NCCc2ccccc2)sc1C,i,12.6µM*,-17.3%,19.6%,i,9.2%
COc1ccc(C2C(C(=O)NCc3ccco3)c3ccccc3C(=O)N2C)cc1 (stereo not drawn),i,18.4%,3.8%,6.7%,i,-1.5%
C[C@]12CC[C@@H]3c4ccc(OC(=O)c5ccccc5)cc4CC[C@H]3[C@@H]1CC[C@@H]2O,i,17.7%,5.5%,7.4%,i,17.8µM*
CCCCC(=O)OC1CCC2C3CCc4cc(O)ccc4C3CCC12C (stereo not drawn),i,21.6%,-27.9%,/,i,/
COc1ccccc1C1CCN(C(=O)c2cccs2)CC1,i,12.6µM*,-2.7%,1.9%,i,4.4%
O=C(Nc1cc(C(F)(F)F)ccc1-n1cncn1)c1ccc(Cl)cc1,i,27.4%,15.2%,7.8%,i,/
O=C(c1cnc(Cl)c(Cl)c1)N1CCC(Cc2ccccc2)CC1,i,12.6µM*,10.4%,-6.3%,i,-2.5%
Fc1ccc(Nc2nc3ccccc3n3cnnc23)c(F)c1,i,8.91µM*,/,/,i,/
Cc1ccc(S(=O)(=O)N(CCc2ccccc2)CC(=O)N2CCOCC2)cc1,/,/,/,/,i,/
CCN(CC)CCCNC(=O)C1c2ccccc2C(=O)N(C)C1c1ccc(OC)cc1 (stereo not drawn),i,22.4µM*,-3.9%,-1.3%,i,2.9%
Oc1ccccc1/C=N/NC(=S)NC1CC2C=CC1C2 (stereo not drawn),11.2µM*,15.9%,24.0%,-2.6%,i,-2.3%
COc1ccc(-c2nc3sc(CCNC(=O)c4cc(OC)c(OC)c(OC)c4)c(C)n3n2)cc1,i,18.6%,/,/,i,/
COc1ccccc1CCNC(=O)Cc1c(C)c2cc3c(C(C)(C)C)coc3c(C)c2oc1=O,i,2.0%,/,/,i,/
Cc1cc2nn(-c3ccc(Cl)cc3)nc2cc1N,i,?,-1.9%,4.9%,i,22.4µM*
CC(=O)c1c(C)[nH]c(C(=O)OCc2c(F)cccc2Cl)c1C,i,9.5%[9.22 µM],-1.2%,-1.8%,i,5.4%
CC(C)CN(c1ccccc1)S(=O)(=O)c1nnc(NC(=O)C2CCCCC2)s1,i,-11.6%,/,/,i,/
CCOC(=O)c1c(C)[nH]c(C=O)c1Cc1cccc(Cl)c1,i,25.1%,8.9%,12.6µM*,i,5.7%
Cc1cccc(-c2nc(CS(=O)CC(=O)N3CCN(C)CC3)c(C)o2)c1 (stereo not drawn),i,11.6%,-0.5%,-1.3%,i,9.6%
Cc1ccccc1Nc1nc(N)nc(CSc2ccc(F)cc2)n1,i,25.1µM*,2.4%,1.9%,i,3.8%
Cc1ccc(C(=O)N2CCN(S(=O)(=O)c3ccccc3[N+](=O)[O-])CC2)o1,i,6.2%,-0.9%,0.2%,i,-1.9%
SMILES,Abeta yeast res,TDP-43 yeast inh,aSyn rescue,Mito fusion yeast,FUS yeast rescue,A-T KAP1 phos
CC(OC(=O)/C=C/c1ccccc1)C(=O)Nc1ccc2c(c1)OCCO2 (stereo not drawn),i,12.2%,6.4%,-5.0%,i,-3.1%
O=C(NCc1ccccn1)c1cc(-c2ccncc2)nc2ccccc12,i,14.9%,0.6%,-1.3%,i,-1.2%
COc1ccccc1NC(=O)N(CCN1CCCC1)Cc1cc2cc(C)ccc2[nH]c1=O,i,-19.0%,1.4%,/,i,/
CCS(=O)(=O)c1ncc(Cl)c(C(=O)N2CCN(c3cccc(Cl)c3)CC2)n1,i,12.6µM*,/,/,i,/
CC#C[C@]1(O)CC[C@H]2[C@@H]3CCC4=CC(=O)CCC4=C3[C@@H](c3ccc(N(C)C)cc3)C[C@@]21C,i,19.8%,4.6%,9.2µM*!,i,-20.0%
CCOC(=O)c1ccc(N2C(=O)C3CC=CCC3C2=O)cc1 (stereo not drawn),i,-7.3%,3.8%,0.3%,i,2.1%
O=c1c2ccccc2nc(-c2ccccc2)n1O,i,-2.1%,24.5%,/,i,/
Cc1nc2c(OCc3cc(Cl)cc(Cl)c3)cccn2c1N(C)C(=O)CCC1CCCC1,i,35.5µM*,-44.2%,/,?,/
CCOc1ccc(OCC)c(S(=O)(=O)N2CCN(c3cccc(C)c3C)CC2)c1,i,-14.5%,?,/,i,/
CC(C)(C)c1ccc(N2C(=O)Cc3c2nc(N)c(C#N)c3N)cc1,i,-3.2%,/,12.9%,?,3.2%
Nc1c(Cl)ncnc1N/N=C/c1ccc2ccccc2n1,i,?,6.31µM*,2.7%,i,4.1%
CCCSc1nnc(NC(=O)c2sc3nc(-c4cccs4)ccc3c2N)s1,i,-8.5%,1.6%,8.7%,12.6µM*,23.1%
CCOc1ccc(NC(=O)N2CCOc3ccccc32)cc1,i,11.2µM*,/,/,i,/
CC[N+](CC)(CC)CCOc1cccc(OCC[N+](CC)(CC)CC)c1OCC[N+](CC)(CC)CC,i,0.0%,9.5%,23.1%,i,-0.1%
Cc1cc(C)cc(N=c2c([N+](=O)[O-])nn(-c3ccc(Cl)cc3)n2O)c1,i,?,-5.5%,-7.5%,i,1.4%
CCC(C)NC(=O)CN1C(=O)c2cccnc2Oc2ccc(C)cc21 (stereo not drawn),i,-2.5%,/,/,i,/
Cc1ccccc1C(=O)OCC(=O)NCC1COc2ccccc2O1 (stereo not drawn),i,14.1µM*,14.0%,27.8%,/,-6.5%
COc1ccccc1/C=C1\NC(=S)N(CC2CCCO2)C1=O (stereo not drawn),i,14.1µM*,0.6%,12.5%,i,-3.2%
